CHT block – human CHT choline transport inhibition. AID 488975. B-score at 10 µM. CHT-expressing cells, membrane potential dye, choline response; stronger effect = lower value. 310,000 tested, 0.86% active;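 active means B-score over 3 SD under the library average, and starting fluorescence ratio not unusually high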;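 further: choline stimulus applied at its EC90 after an EC20 pre-addition; B-score computed on integrated fluorescence ratio after choline addition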
TMEM16A inh – blocks the mouse calcium-activated chloride channel TMEM16A | 310,000 tested, 1.2% active | Q8BHY3 | HEK293 TMEM16A/YFP iodide influx fluorescence, ionomycin | normalized B-score (activity score, 25-100; higher = stronger inhibition) at 10 µM | AID 588511;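 active means ratio plate-corrected score three or more library SD toward inhibition, starting fluorescence score within five deviations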;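 further: score derived from kinetic fluorescence span divided by baseline fluorescence per well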
TMEM16A act – activates or potentiates the mouse TMEM16A chloride channel. Q8BHY3. HEK293 TMEM16A/YFP-H148Q/I152L, iodide quench fluorescence; stronger effect = lower value. 340,000 tested, 0.3% active. B-score at 10 µM;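 active means fluorescence-ratio B-score plate-corrected deviation score at least 3 library SD below zero, with starting fluorescence score within 5 deviations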;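 further: channel opened by trigger with iodide after compound preincubation; score built on the fluorescence ratio of max minus min over baseline; more negative score means more quench and so TMEM16A activation or potentiation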
CHT PAM – allosterically activates the human high affinity choline transporter. Q9GZV3. CHT-expressing cells, membrane potential dye, choline EC20; stronger effect = higher value; LV-AA mutant CHT in HEK293 cells. B-score at 10 µM. 310,000 tested, 0.49% active. AID 488977;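 active means initial fluorescence not abnormally high and integrated response B-score, plate-corrected, over 3 SD above library mean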
HDAC3 inhib – human HDAC3 inhibition; recombinant HDAC3, fluorogenic peptide/trypsin coupled, fluorescence; inhibition, % at 8.3 µM; 320,000 tested, 0.15% active; AID 2718; in the data active means inhibition above about 26%, passing the limit was not always enough
Target sequence (O15379 whole entry, looked up): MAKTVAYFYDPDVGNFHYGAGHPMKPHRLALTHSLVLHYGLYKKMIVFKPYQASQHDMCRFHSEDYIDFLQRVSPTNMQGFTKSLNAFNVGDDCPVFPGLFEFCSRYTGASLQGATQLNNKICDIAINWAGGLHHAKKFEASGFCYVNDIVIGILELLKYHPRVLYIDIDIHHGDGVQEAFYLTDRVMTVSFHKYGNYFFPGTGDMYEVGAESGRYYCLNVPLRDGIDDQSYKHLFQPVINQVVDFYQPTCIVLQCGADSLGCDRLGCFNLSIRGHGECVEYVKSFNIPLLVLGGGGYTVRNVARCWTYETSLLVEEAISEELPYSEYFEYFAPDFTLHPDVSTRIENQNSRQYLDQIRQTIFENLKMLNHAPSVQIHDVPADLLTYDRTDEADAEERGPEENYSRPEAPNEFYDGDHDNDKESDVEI
PHOSPHO1 block – PHOSPHO1 (human) inhibition; recombinant PHOSPHO1, absorbance phosphatase assay; inhibition, % at 13.3 µM; 290,000 tested, 1.1% active; in the data active means inhibition above about 60%
TMEM16A reconf – TMEM16A (mouse) chloride channel inhibition, re-confirmation. 2,300 tested, 39% active. AID 652189. shares compounds with TMEM16A inh. inhibition, % at 10 µM. HEK293 TMEM16A/YFP-H148Q, iodide quench fluorescence; ionomycin added to raise cell calcium;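 active means mean duplicate percent inhibition, scaled so buffer wells are 0 and the reference blocker 100, over three buffer SD above buffer mean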
TMEM16A Ca cntr – alters calcium mobilization in TMEM16A HEK293 cells, counter-screen; shares compounds with TMEM16A inh; TMEM16A/YFP HEK293, Fluo4 calcium mobilization; calcium response (% of ionomycin), % at 10 µM; 2,300 tested, 2% active;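 active means duplicate-averaged calcium signal over 20% of the ionomycin maximum, relative to buffer baseline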;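 further: each well's signal is peak minus trough fluorescence divided by its pre-addition baseline; 0% = buffer wells and 100% = ionomycin wells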
Parental YFP cnt – parental YFP-HEK293 iodide quench counter-screen activity | shares compounds with TMEM16A inh | ionomycin | YFP ratio F(max-min)/F0 at 10 µM | 2,300 tested, under 10 active | AID 652233;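 active means yellow fluorescent protein signal ratio exceeding the buffer control mean by over 5 SD of those controls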;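 further: ratio is mean of duplicate wells from kinetic YFP trace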
ClC-1 inh – blocks the rat ClC-1 voltage-dependent chloride channel; shares compounds with TMEM16A inh; ratio percent, % at 10 µM; CHO ClC-1-YFP, iodide influx fluorescence quench; iodide control reads 0, buffer control 100; 2,300 tested, under 10 active;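 active means duplicate-mean ratio percent above the mean of iodide-only control wells, which defines zero, plus 5 of their SD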;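 further: higher percent means stronger block of ClC-1 iodide influx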
Numbers without * were called inactive; i = inactive; . = no result shown. The list is not random: actives were taken first. Their share in the collection is about 3.2%.

SMILES	CHT block	TMEM16A inh	TMEM16A act	CHT PAM	HDAC3 inhib	PHOSPHO1 block	TMEM16A reconf	TMEM16A Ca cntr	Parental YFP cnt	ClC-1 inh
CNC(=O)COC(=O)c1ccc(Cl)c(S(N)(=O)=O)c1	i	i	i	i	3	33	.	.	.	.
O=S(=O)(NCC(c1ccco1)N1CCc2ccccc2C1)c1ccc(Br)cc1 (centres undefined)	i	25*	i	i	3	.	i	i	-0.82	-5
COC(=O)c1c(C)oc2ccc(NS(=O)(=O)c3cccs3)cc12	i	100*	i	i	2	31	31%*	i	-1	-18
O=C(NCCc1ccccc1)C(c1cccs1)N(C(=O)c1csnn1)C1CC1 (centres undefined)	i	25*	i	i	-4	-8	i	i	-1	-11
CCCCOC(=O)C1=C(C)Nc2ncnn2C1c1ccc(OCC)c(OC)c1 (centres undefined)	i	25*	i	i	-4	9	i	i	-1.1	0
Cc1nc(C)c(-c2csc(Nc3cccc(O)c3)n2)s1	i	100*	i	i	3	40	38%*	i	-0.81	-8
Cn1c2ccc(F)cc2c2ncn(CCN3CCOCC3)c(=O)c21	i	i	i	i	-3	7	.	.	.	.
O=c1[nH]c(=O)c2nnc(N/N=C/c3ccccc3F)nc2[nH]1	i	i	i	i	3	3	.	.	.	.
CC(=O)N1CCCc2cc(S(=O)(=O)N3CCCC(C(=O)N4CCN(c5ccccc5)CC4)C3)ccc21 (centres undefined)	i	i	i	i	-2	12	.	.	.	.
CCCc1cc(-c2n[nH]c(=S)n2CC)cs1	i	i	i	i	2	6	.	.	.	.
CCCCOC(=O)C1Cc2ccccc2C(=O)O1 (centres undefined)	i	100*	i	i	0	-9	i	i	-0.91	7

Compound activity from PubChem BioAssay.
